The values that follow come from paper PMC5540273 (PLoS ONE, 2017).

Structures are written as SMILES.

Conditions in all cases: concentration: 1 μM, replicates: in singlicate; n = 1
Assay [1] relates to T1, RSK4(Kin.Dom.1-N-terminal).
T1 construct: gene RPS6KA6

Assay [2] has as its system T2, RSK4(Kin.Dom.2-C-terminal).
T2 construct: gene RPS6KA6

Assay [3] relates to S6K1.
The test system of assay [4] is SBK1.
Assay [5] relates to SGK2.
Assay [6] has as its system SGK3.
The test system of assay [7] is SGK.
The test system of assay [8] is SIK2.
Assay [9] concerns SIK.
Assay [10] has as its system SLK.
Assay [11] has as its system T3, SNARK.
T3 construct: gene NUAK2

The subject of assay [12] is SNRK.
Assay [13] has as its system SRC.
Assay [14] concerns SRMS.
Assay [15] deals with SRPK1.
Assay [16] deals with SRPK2.
Assay [17] concerns SRPK3.
Assay [18] concerns STK16.
The subject of assay [19] is STK33.
Assay [20] deals with STK35.
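Also: KINOMEscan kinase panel screen.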

For `COc1cccc(C2=C(Nc3cccc(O)c3)C(=O)NC2=O)c1` [SB-390771], the “%Inh” value amounted to 0% in assay [1]; 37% in [2]; 11% in [3]; 4% in assay [4]; 0% in [5]; 16% in assay [6]. In addition, the “%Inh” value is reported as 0% in assay [7]; 3% in assay [8]; 0% in assay [9]; 69% in assay [10]; 0% in assay [11]; 0% in assay [12]. Further, the “%Inh” value was 0% in assay [13]; 0% in [14]; 2% in assay [15]; 0% in [16]; 13% in [17]; 100% in assay [18]. Besides, the “%Inh” value in assay [19] and in [20] was 0% each time.

For the compound `Cc1cc(-c2ccnc(Nc3cccc(C#N)c3)n2)cc(C)c1O` [GSK1440913], the “%Inh” value was 0% in assay [1]; 0% in [2]; 0% in [3]; 28% in assay [4]; 29% in assay [5]; 6% in assay [6]. Also, the “%Inh” value in [7] is listed as 55%; in [8], 15%; in [9], 0%; in assay [10] it was 21%; in assay [11] it was 27%; in [12], 0%. In addition, the “%Inh” value in assay [13] is on record as 7%; in assay [14], 0%; in assay [15], 78%; in [16], 54%; in assay [17], 92.2%; in [18], 90.4%. The “%Inh” value in assay [19] turned out to be 32%; in assay [20] it was 25%.

With `CNc1nccc(-c2ccc3c(N)n[nH]c3c2)n1` [GSK2206003], the “%Inh” value is listed as 59% in [1]; 24% in assay [2]; 0% in assay [3]; 36% in assay [4]; 6% in assay [5]; 38% in [6]. Moreover, the “%Inh” value in assay [7] was 36%; in assay [8], 9%; in assay [9], 0%; in assay [10], 69%; in [11], 35%; in assay [12], 0%. Moreover, the “%Inh” value is 19% in [13]; 11% in [14]; 68% in [15]; 5% in assay [16]; 31% in assay [17]; 34% in assay [18]. Further, the “%Inh” value in [19] and in [20] was 0% each time.

Regarding `Nc1ncnc2scc(-c3ccc(NC(=O)Cc4cc(F)ccc4F)cc3)c12.O=C(O)C(F)(F)F` [SB-731254-M], the “%Inh” value is listed as 17% in [1]; 18% in assay [2]; 46% in assay [3]; 27% in [4]; 27% in [5]; 23% in assay [6]. Further, the “%Inh” value in [7] is 18%; in assay [8] it was 11%; in assay [9], 5%; in assay [10], 28%; in assay [11] it was 23%; in assay [12], 11%. In addition, the “%Inh” value in [13] is reported as 13%; in assay [14], 30%; in [15], 10%; in assay [16], 25%; in assay [17], 3%; in [18], 1%. The “%Inh” value in [19] came out at 6%; in [20] it was 0%.

On to `CSc1ccc(NC2=C(c3ccc(Cl)cc3)C(=O)NC2=O)cc1` [SB-317658], for which the “%Inh” value in assay [1] is 5%; in assay [2], 0%; in assay [3] it was 0%; in assay [4] it was 29%; in assay [5], 0%; in [6], 0%. In addition, the “%Inh” value in assay [7] is 0%; in assay [8], 9%; in assay [9] it was 25%; in assay [10], 8%; in assay [11], 12%; in assay [12] it was 0%. Also, the “%Inh” value in [13] is listed as 17%; in [14], 3%; in [15] it was 0%; in assay [16], 7%; in [17], 9%; in assay [18] it was 24%. Besides, the “%Inh” value in assay [19] and in assay [20] was 0% throughout.

Consider `Cn1cc(-c2ccc3c(c2)CCN3C(=O)Cc2cc(F)cc(C(F)(F)F)c2)c2c(N)ncnc21` [GSK2635225], for which the “%Inh” value in assay [1] was 0%; in [2] it was 0%; in assay [3], 9%; in assay [4], 7%; in [5], 0%; in [6] it was 8%. Besides, the “%Inh” value amounted to 1% in [7]; 0% in assay [8]; 0% in assay [9]; 41% in assay [10]; 10% in assay [11]; 0% in assay [12]. Also, the “%Inh” value in assay [13] was 29%; in [14], 0%; in assay [15] it was 18%; in assay [16], 0%; in [17], 2%; in [18], 20%. Moreover, the “%Inh” value in [19] and in assay [20] was 0% in each case.

Take `N#CC1(c2cccc(C(=O)Nc3cccc(Oc4ccc5nc(NC(=O)C6CC6)sc5n4)c3)c2)CC1`: the “%Inh” value in assay [1] is reported as 11%; in assay [2], 10%; in [3] it was 0%; in [4], 0%; in assay [5], 0%; in assay [6] it was 0%. The “%Inh” value in assay [7] is given as 0%; in assay [8], 0%; in assay [9], 31%; in assay [10] it was 39%; in assay [11], 0%; in assay [12], 0%. In addition, the “%Inh” value in [13] came to 97.6%; in [14], 15%; in assay [15], 0%; in [16], 0%; in assay [17], 0%; in [18], 0%. Also, the entries for the “%Inh” value in [19] and in assay [20] were 16% and 0%, respectively.

Regarding `Cc1nn2c(=O)cc(N3CCO[C@H](C)C3)nc2n1Cc1cccc(Cl)c1Cl` [GSK2373693], the “%Inh” value came to 0% in assay [1]; 0% in assay [2]; 4% in assay [3]; 89% in assay [4]; 1% in assay [5]; 0% in assay [6]. The “%Inh” value in [7] amounted to 0%; in [8] it was 0%; in [9] it was 0%; in assay [10], 4%; in assay [11] it was 0%; in assay [12], 0%. The “%Inh” value in [13] turned out to be 19%; in assay [14] it was 0%; in assay [15], 40%; in assay [16], 0%; in [17], 0%; in assay [18] it was 59%. Moreover, the entries for the “%Inh” value in assay [19] and in assay [20] were 0% and 1%, respectively.
